Source: PubChem BioAssay
A number with no mark means an inactive call. The source made the active and inactive calls.

Each compound was assayed against Homeobox protein Hox-A13 (Mus musculus) (UniProt Q62424) (assay: disruptors of Hoxa13 oligonucleotide interaction – biochemical, fluorescence polarization, labeled oligonucleotide, primary screen (AID 1185)). Details: Hoxa13:DNA binding, 15 min, higher = more signal, called active from +8 up or from −8 down.
Chain of Homeobox protein Hox-A13 (Mus musculus) (Q62424 whole entry, looked up): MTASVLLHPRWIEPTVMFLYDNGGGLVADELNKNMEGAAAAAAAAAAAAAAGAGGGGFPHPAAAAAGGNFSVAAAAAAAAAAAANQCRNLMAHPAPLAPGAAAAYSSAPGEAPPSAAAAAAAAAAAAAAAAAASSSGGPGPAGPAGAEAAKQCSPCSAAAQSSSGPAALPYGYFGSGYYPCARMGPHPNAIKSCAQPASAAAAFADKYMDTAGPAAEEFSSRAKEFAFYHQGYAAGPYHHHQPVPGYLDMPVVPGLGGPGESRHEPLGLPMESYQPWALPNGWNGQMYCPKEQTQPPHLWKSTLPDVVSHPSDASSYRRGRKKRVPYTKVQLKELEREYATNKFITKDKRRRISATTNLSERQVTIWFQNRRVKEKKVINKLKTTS

SMILES | z-score
O=C1c2ccccc2[C@](Cc2ccccc2I)(C(=O)NCc2ccccc2)[C@H](c2ccc(CO)cc2)N1C1CCCCC1 | -2.27
COc1ccc(C(O)C2C=CC3C(=O)N(C)C(=O)C3N2N2CCCCC2)cc1 (stereo not given) | -4.16
C=C1C2CC3C(=C4C(CO[C@@H]4[C@H]4CCCN4S(=O)(=O)c4ccccc4[N+](=O)[O-])C4C(=O)N(C)C(=O)C34)CC2C(=O)N1C (stereo not given in full) | -7.2
COCCOC(=O)N1C(=O)[C@@]2(c3cc(C#CC4=CCCCC4)ccc31)[C@H](c1ccc(O)cc1)N1[C@H](c3ccccc3)[C@H](c3ccccc3)OC(=O)[C@H]1[C@@H]2C(=O)Nc1nc2ccccc2s1 | 1.05
C[C@H]1C2=C3C(CC[C@H]4C(OCc5ccc(F)cc5C(F)(F)F)OC[C@](C)([C@@H]34)N(C(=O)OC(C)(C)C)C2)C(CO)C1CO (stereo not given in full) | -4.04
COCCOC(=O)N1C(=O)[C@@]2(c3cc(C#CC4(O)CCCCCC4)ccc31)[C@H](C(=O)N1CCCCCCC1)[C@H]1C(=O)O[C@H](c3ccccc3)[C@H](c3ccccc3)N1[C@@H]2c1ccc(OCCO)cc1 | -15.8 (active)
COCCOC(=O)N1C(=O)[C@@]2(c3cc(C#CC4(O)CCCCCC4)ccc31)[C@H](C(N)=O)[C@H]1C(=O)O[C@H](c3ccccc3)[C@H](c3ccccc3)N1[C@@H]2c1ccccc1OCCO | -1.56
CC(=O)N1Cc2ccccc2C[C@]2(N=C(c3ccc(OCCCO)cc3)O[C@@H]2c2ccccc2)C1=O | -4.24
O=C1OCC=C[C@H]2OC34C=CCN(c5ccc(Cl)cc5)C(=O)[C@H]3N(CCCCCO)C(=O)[C@@H]4[C@@H]12 (stereo not given in full) | -3.66
C=C(C(=O)CC[C@H](OC(=O)c1cccnc1)c1cccc(OCCO)c1)C(C)C | -3.82
CC(C)C(O)C1C=CC2C(=O)N(C)C(=O)C2N1N(c1ccccc1)c1ccccc1 (stereo not given) | -4.48
O=C1O[C@@H](c2ccccc2)[C@@H](c2ccccc2)N2[C@@H](c3ccc(O)cc3)[C@]3(C(=O)Nc4ccccc43)[C@@H](C(=O)Nc3nc4ccccc4s3)[C@H]12 | 2.05
COC(=O)[C@@]1(Cc2ccc(OC)cc2)[C@H]2c3cc(C(=O)N(C)C)n(Cc4ccccc4)c3C[C@H]2CN1C(=O)c1ccccc1 | -0.853
CC1CC/C=C\[C@H]2OC34C=CCN(CCN5CCOCC5)C(=O)[C@H]3N(CCO)C(=O)[C@@H]4C2C(=O)O1 (stereo not given in full) | -5.81
COC(=O)[C@]1(CCS(=O)(=O)c2ccccc2)N=C(c2ccc(OCCCO)cc2)O[C@@H]1c1ccccc1CN=[N+]=[N-] | -0.936
CC(C)(C)OC(=O)CC[C@]1(C(=O)O)N=C(c2ccc(OCCCO)cc2)O[C@H]1c1ccccc1 | -3.48
O=C1c2ccccc2[C@@]2(Cc3ccccc3N(C3CC3)C2=O)[C@H](c2ccc(CO)cc2)N1C1CCCCC1 | -2.14
COCCOC(=O)N1C(=O)[C@@]2(c3ccccc31)[C@H](c1ccc(OCCO)cc1)N1[C@H](c3ccccc3)[C@H](c3ccccc3)OC(=O)[C@H]1[C@@H]2C(=O)Nc1nc2ccccc2s1 | 0.0267

SMILES | z-score
[N-]=[N+]=Nc1ccccc1C[C@@]1(C(=O)O)N=C(c2ccc(OCCCO)cc2)O[C@@H]1c1ccccc1 | -5.79
CCCNC(=O)[C@@]1(c2ccc([N+](=O)[O-])cc2)CC(=O)N(C2CCCCC2)[C@@H]1c1ccc(CO)cc1I | -5.34
COc1ccc([Si](C)(C)[C@H]2[C@H](CCn3cc([C@H](O)c4ccccc4)nn3)O[C@@]3(C(=O)N(Cc4ccc(N5CCOC5=O)cc4)c4ccccc43)[C@@H]2C)cc1 | -2.28
COCCCNC(=O)[C@@]1(Sc2ccc(C)cc2)CC(=O)N(Cc2cc(C(F)(F)F)cc(C(F)(F)F)c2)[C@@H]1c1ccc(CO)cc1 | -0.737
C=CCC(OC(C)=O)[C@@H]1[C@@H](N(Cc2cc3ccccc3o2)C(=O)Cc2ccc(F)cc2)c2cc(OCCCO)ccc2N1C(=O)c1ccc2ccccc2n1 (stereo not given in full) | -1.55
CCCCC(=C=CC[C@@H](O)c1ccc(OCCO)cc1)C[C@@H](O)COCc1ccccc1 | -4.47
O=C1O[C@@H](c2ccccc2)[C@@H](c2ccccc2)N2[C@@H](c3ccc(O)cc3)[C@]3(C(=O)Nc4ccc(C#CCCO)cc43)[C@@H](C(=O)NC[C@H](O)c3ccccc3)[C@H]12 | -5
[N-]=[N+]=Nc1ccccc1[C@@H]1OC(c2ccc(OCCCO)cc2)=N[C@]1(CCS(=O)(=O)c1ccccc1)C(=O)NCCN1CCOCC1 | -3.85
COCCCNC(=O)[C@@H]1c2ccccc2C(=O)N(Cc2ccccc2C(F)(F)F)[C@H]1c1ccc(CO)cc1 | -1.82
NC(=O)N1C(=O)C2C(C1=O)C1C=C(CCCO)C2C(c2cccs2)N1Cc1cc2c(cc1Br)OCO2 (stereo not given) | -5.04
CCOC(=O)C[C@H]1[C@H](OC(=O)c2ccccc2-c2ccccc2)[C@@H](NC(=O)CC(C)C)c2cc(OCCCO)ccc2N1C(=O)c1ccc2ccccc2n1 | -3.94
CN1C(=O)C2C=CC(C(O)C3CCCCC3)N(N3CCCCC3)C2C1=O (stereo not given) | -3.82
CO[C@H]1O[C@H](CO)[C@@H](OC(=O)Nc2ccc(C(F)(F)F)cc2)[C@H](OC(=O)Nc2ccc3c(c2)OCO3)[C@H]1OC(=O)Nc1ccc2c(c1)OCO2 | -3.94
NCCCCCCNC(=O)[C@@H]1C[C@@H]2C(=O)N3CCC[C@H]3C(=O)N2[C@@H]1c1ccc(O)cc1 | -2.07
COC(=O)C(CC#Cc1ccc2c(c1)[C@]1(C(=O)N2)[C@H](C(=O)O)[C@H]2C(=O)O[C@H](c3ccccc3)[C@H](c3ccccc3)N2[C@@H]1c1ccccc1OCCO)C(=O)OC | -6.38
CCOC(=O)[C@H]1C/C=C/C[C@H](C(=O)OCC)C(=O)O[C@H]2[C@@H](OC)O[C@H](CO)[C@@H](OC(=O)CCc3ccccc3)[C@@H]2OC1=O | -2.57
C[C@]12C(=O)N(CCCCCCO)[C@@H]3C(=O)N(c4ccc(Cl)cc4)CC=CC31O[C@@H]1/C=C\CCCOC(=O)C12 (stereo not given in full) | -4.68
